# According to PubChem BioAssay (NCATS):
# Where “and” joins values, the source holds several entries; their conditions need not be identical. Equal entries are not always repeated. Results filed as inconclusive are left out. Entries that show only a call come without a potency. Calls of active or inactive are those of the source. Unless noted, calls come from the whole dose curve; as a rule, active = well fitted curve in the direction sought with a large enough effect; inconclusive = small, poorly fitted or top-dose-only effect, or another doubt; inactive = no such curve, though single readings can be large; an effect the other way counts as inactive or inconclusive.
# How the values were obtained:
# [1] = biological target: Cytochrome P450 1A2 (Homo sapiens) (UniProt P05177); assay: p450-cyp1a2 (AID 410; calls by dose curve; note: potency is the fitted concentration of half-maximal effect)
# Outline: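 O-Demethylation of luciferin 6' methyl ether by human CYP1A2 is monitored as luciferase luminescence. Substrate sits at Km (100uM); enzyme is 20nM. Values are scaled to 57 uM furafylline as maximal inhibition.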
# [2] = NFAT Signaling Pathway (AID 444; active = well fitted curve in either direction with a large enough effect, not every such curve was filed as active;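 note: carbachol stimulus at about its EC50 of 1 µM final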); settings: Jurkat NFAT-bla M1, carbachol, beta-lactamase ratio, 5 h; at 38 µM (top of the series)
# Outline: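 Jurkat cells carrying an NFAT-driven β-lactamase reporter and co-transfected muscarinic M1 receptor were treated with compound plus carbachol (1 uM final, an EC50 level) for 5 h at 37 °C. CCF4 loading followed for 1 h at RT; 460/530 nm ratio gave %activity.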
# [3] = biological target: Glucocorticoid receptor (Homo sapiens) (UniProt P04150); assay: GR-GFP Redistribution (AID 450;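 active = compounds whose dose series gives a full or clear partial fitted curve of increased nuclear translocation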; note: potency is the fitted concentration of half-maximal effect); settings: U2OS GR-GFP nuclear translocation, laser cytometry, 2 h
# [4] = biological target: Mitogen-activated protein kinase 10 (Mus musculus) (UniProt Q61831); assay: JNK3 AlphaScreen Assay (AID 530; active = well fitted curve in either direction with a large enough effect, not every such curve was filed as active;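 note: kinase came from lysate of stimulated human HepG2 cells; signal reports phosphorylation of biotinylated GST-cJun 1-79 at Ser73 with 10 µM ATP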)
# Outline: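 Phosphorylation of biotinylated GST-cJun(1-79) at Ser73 is measured by AlphaScreen proximity luminescence. Enzyme is JNK3 in HepG2 lysates activated with interleukin-1beta and tumor necrosis factor alpha; ATP is 10 uM final.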
# [5] = biological target: 3',5'-cyclic-AMP phosphodiesterase 4B (Homo sapiens) (UniProt Q07343); assay: qHTS Assay for Inhibitors of PDE-IV (AID 607; active = well fitted activation curve with a large enough effect in the main read-out, with a control signal flat, not every such curve was filed as active)
# Outline: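 Cell-based read-out of cAMP via a modified cyclic nucleotide-gated channel and membrane potential dye (535/590 nm) in HEK293 cells expressing PDE4 endogenously. Compounds tested up to 22.9 uM final; 100 uM RO 20-1724 reference.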
# [6] = biological target: Pyruvate kinase (Leishmania mexicana) (UniProt Q27686); assay: qHTS Validation Assay for Inhibitors of Leishmania Mexicana Pyruvate Kinase (AID 945)
# Outline: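 LmPYK E451W 0.2 nM; 0.5 mM PEP, 0.1 mM ADP, 7 mM MgCl2, 50 mM KCl, imidazole pH 7.2, 0.01% Tween 20, 0.05% BSA; 1 h RT; PKLight luminescence; DMSO-normalized.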
# [7] = biological target: Pyruvate kinase PKM (Homo sapiens) (UniProt P14618); assay: qHTS Assay for Activators of Human Muscle Pyruvate Kinase (AID 954; active = well fitted curve in the direction sought with a large enough effect, not every such curve was filed as active)
# Outline: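 ATP production by PKM2 detected via luciferase luminescence after 1 h room-temperature reaction (0.1 nM enzyme, PEP at Km 0.5 mM, ADP 0.1 mM, pH 7.2 imidazole buffer). Inhibition scaled to no-enzyme control; activation referenced to 0.3 nM enzyme wells.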
# [8] = biological target: Alpha-galactosidase (Coffea arabica) (UniProt Q42656); assay: Counterscreen for Glucocerebrosidase Inhibitors: qHTS Assay for Coffee Bean alpha-Galactosidase at pH 4.5 (AID 957)
# Outline: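 Enzyme is added first (2 nM final), then compounds titrated from 0.7 nM to 77 uM, then 80 uM 4-methylumbelliferyl alpha-D-galactopyranoside; after 20 min at room temperature a pH 10 NaOH/glycine stop precedes fluorescence reading at 365/440 nm.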
# [9] = biological target: Alpha-galactosidase A (Homo sapiens) (UniProt P06280); assay: Counterscreen for Glucocerebrosidase Inhibitors: qHTS Assay for Human alpha-Galactosidase at pH 4.5 (AID 992)
# Outline: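 Fluorogenic 1536-well qHTS at pH 4.5 (citrate, Tween-20): 2 nM enzyme, 80 uM 4-MU-alpha-galactoside, 20 min room temperature, NaOH/glycine stop. Titration 0.7 nM to 77 uM, data normalized to no-enzyme and full-activity controls, Hill-fitted AC50.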
# [10] = biological target: alpha-glucosidase (Oryza sativa, rice) (UniProt Q653V4); assay: Counterscreen for Glucocerebrosidase Inhibitors: qHTS Assay for Rice alpha-Glucosidase at pH 5.0 (AID 997)
# Outline: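 Endpoint fluorogenic assay at pH 5.0: compounds (0.7 nM to 77 uM) titrated against 4 nM rice enzyme and 400 uM 4-MU-alpha-glucoside for 20 min at room temperature; NaOH/glycine stop, read ex 365/em 440 nm, Hill-fitted AC50.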
# [11] = biological target: Alpha-galactosidase (Coffea arabica) (UniProt Q42656); assay: Counterscreen for Glucocerebrosidase Inhibitors: qHTS Assay for Coffee Bean alpha-Galactosidase at pH 5.9 (AID 998)
# Outline: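 In 50 mM citric acid pH 5.9 with 0.005% Tween-20, coffee bean enzyme hydrolyses 80 uM 4-MU alpha-D-galactopyranoside over 20 min at RT. Activity is normalized to controls; AC50 comes from Hill-modelled concentration-response data.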
# [12] = Validation of Assay for Modulators of Lamin A Splicing (AID 1459; active = well fitted curve in the direction sought with a large enough effect in the signal ratio; the % refers to the signal ratio;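 note: cells exposed to compound for two days before reading; ratio rise marks activators and ratio drop marks inhibitors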)
# Outline: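 S3 HeLa cells stably expressing a lamin A-EGFP splicing minigene and DsRed2 were seeded at 600 cells/well in Opti-MEM with 2% FBS, pin-dosed, and incubated 48 hrs at 37 °C, 5% CO2. Laser-scanning cytometry (488 nm) gave GFP/RFP total intensity ratio.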
# [13] = qHTS Assay for Lipid Storage Modulators (AID 1519; calls by dose curve); settings: Drosophila S3 cells, BODIPY lipid droplet/cell ratio, laser cytometry, cells loaded with oleic acid
# Outline: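 Cells seeded at 5,000 per well were treated with compounds over a concentration series and loaded with oleic acid (400 uM, as added). Lipid droplet fluorescence (488 nm excitation, 500-530 nm channel) was read by laser-scanning cytometry and normalized to 20 uM Triacsin C.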
# [14] = biological target: DNA repair nuclease/redox regulator APEX1 (Homo sapiens) (UniProt P27695); assay: qHTS Validation Assay for Inhibitors of the Human Apurinic/apyrimidinic Endonuclease 1 (APE1) (AID 1705;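 note: TAMRA fluorescence gain over two minutes as APE1 cuts a quenched THF abasic duplex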)
# Outline: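 Human APE1 was preincubated with compound for 15 min at room temperature, then 50 nM (final) THF-abasic double-stranded DNA substrate bearing 5'-TAMRA and 3'-BHQ-2 was added. Incision-driven fluorescence rise (ex 525/em 598 nm) was read kinetically.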
# [15] = Counterscreen for APE1 Inhibitors: Fluorescent Dye Displacement Validation Assay (AID 1707)
# Outline: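 Counterscreen flags promiscuous DNA binders: compounds displacing ThO from duplex DNA (abasic THF site, 50 nM) reduce 540 nm emission (480 nm excitation). ThO 250 nM final; Tris-HCl pH 7.5 with NaCl, MgCl2 and Tween-20.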
# [16] = biological target: Endonuclease 4 (Escherichia coli (strain K12)) (UniProt P0A6C1); assay: Counterscreen for APE1 Inhibitors: qHTS Validation Assay for Inhibitors of Endonuclease IV (AID 1708)
# Outline: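 Enzyme (2 nM) + compound, 15 min RT; add 50 nM TAMRA/BHQ-2 THF-site dsDNA; kinetic read ex525/em598, 3 reads/60 s; activity = read 3 − read 1. Buffer Tris pH 7.5, 50 mM NaCl, 2 mM MgCl2, DTT, Tween-20.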
# Chain of Alpha-galactosidase (Coffea arabica) (Q42656 whole entry, looked up): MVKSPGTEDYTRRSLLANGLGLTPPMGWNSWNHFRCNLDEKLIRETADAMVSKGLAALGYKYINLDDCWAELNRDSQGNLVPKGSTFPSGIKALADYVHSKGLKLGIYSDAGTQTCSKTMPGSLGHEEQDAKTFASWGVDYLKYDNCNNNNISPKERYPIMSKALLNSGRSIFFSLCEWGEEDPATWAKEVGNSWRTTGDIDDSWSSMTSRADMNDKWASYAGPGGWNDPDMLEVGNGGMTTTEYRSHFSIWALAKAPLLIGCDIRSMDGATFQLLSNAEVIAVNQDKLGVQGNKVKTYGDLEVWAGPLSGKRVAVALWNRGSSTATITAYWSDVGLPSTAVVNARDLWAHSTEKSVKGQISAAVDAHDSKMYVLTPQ
# Chain of Cytochrome P450 1A2 (Homo sapiens) (P05177 whole entry, looked up): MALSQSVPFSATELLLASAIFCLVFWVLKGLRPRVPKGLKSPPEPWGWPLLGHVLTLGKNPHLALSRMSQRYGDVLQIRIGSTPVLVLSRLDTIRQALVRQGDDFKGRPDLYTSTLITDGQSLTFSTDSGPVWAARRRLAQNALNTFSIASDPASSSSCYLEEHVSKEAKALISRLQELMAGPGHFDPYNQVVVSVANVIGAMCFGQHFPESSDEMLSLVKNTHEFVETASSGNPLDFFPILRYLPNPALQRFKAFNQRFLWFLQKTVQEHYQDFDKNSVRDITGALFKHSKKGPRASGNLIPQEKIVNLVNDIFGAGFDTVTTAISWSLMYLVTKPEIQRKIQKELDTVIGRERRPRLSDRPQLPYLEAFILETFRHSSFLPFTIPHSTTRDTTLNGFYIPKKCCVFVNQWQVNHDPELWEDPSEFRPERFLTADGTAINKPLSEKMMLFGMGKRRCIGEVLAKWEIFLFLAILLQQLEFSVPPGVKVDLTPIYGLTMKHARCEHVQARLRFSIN
# Chain of 3',5'-cyclic-AMP phosphodiesterase 4B (Homo sapiens) (Q07343 whole entry, looked up): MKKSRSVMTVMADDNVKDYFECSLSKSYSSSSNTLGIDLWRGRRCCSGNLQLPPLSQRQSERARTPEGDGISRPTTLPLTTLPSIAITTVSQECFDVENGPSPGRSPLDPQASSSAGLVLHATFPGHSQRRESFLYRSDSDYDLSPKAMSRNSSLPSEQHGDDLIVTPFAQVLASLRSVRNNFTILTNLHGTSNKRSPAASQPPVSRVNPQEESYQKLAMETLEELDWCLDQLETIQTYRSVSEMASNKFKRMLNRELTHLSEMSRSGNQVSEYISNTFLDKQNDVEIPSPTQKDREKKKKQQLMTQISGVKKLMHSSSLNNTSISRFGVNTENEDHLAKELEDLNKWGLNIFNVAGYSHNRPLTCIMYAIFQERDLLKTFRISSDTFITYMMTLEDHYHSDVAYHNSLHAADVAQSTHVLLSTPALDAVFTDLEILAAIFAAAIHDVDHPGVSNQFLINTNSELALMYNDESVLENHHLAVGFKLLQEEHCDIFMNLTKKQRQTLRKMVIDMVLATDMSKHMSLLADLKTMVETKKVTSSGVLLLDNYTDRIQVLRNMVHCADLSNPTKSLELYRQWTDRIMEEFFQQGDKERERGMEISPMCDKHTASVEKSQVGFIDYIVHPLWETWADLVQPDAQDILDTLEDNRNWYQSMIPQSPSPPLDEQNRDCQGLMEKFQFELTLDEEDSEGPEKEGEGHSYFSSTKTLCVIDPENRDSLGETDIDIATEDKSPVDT
# Chain of Glucocorticoid receptor (Homo sapiens) (P04150 whole entry, looked up): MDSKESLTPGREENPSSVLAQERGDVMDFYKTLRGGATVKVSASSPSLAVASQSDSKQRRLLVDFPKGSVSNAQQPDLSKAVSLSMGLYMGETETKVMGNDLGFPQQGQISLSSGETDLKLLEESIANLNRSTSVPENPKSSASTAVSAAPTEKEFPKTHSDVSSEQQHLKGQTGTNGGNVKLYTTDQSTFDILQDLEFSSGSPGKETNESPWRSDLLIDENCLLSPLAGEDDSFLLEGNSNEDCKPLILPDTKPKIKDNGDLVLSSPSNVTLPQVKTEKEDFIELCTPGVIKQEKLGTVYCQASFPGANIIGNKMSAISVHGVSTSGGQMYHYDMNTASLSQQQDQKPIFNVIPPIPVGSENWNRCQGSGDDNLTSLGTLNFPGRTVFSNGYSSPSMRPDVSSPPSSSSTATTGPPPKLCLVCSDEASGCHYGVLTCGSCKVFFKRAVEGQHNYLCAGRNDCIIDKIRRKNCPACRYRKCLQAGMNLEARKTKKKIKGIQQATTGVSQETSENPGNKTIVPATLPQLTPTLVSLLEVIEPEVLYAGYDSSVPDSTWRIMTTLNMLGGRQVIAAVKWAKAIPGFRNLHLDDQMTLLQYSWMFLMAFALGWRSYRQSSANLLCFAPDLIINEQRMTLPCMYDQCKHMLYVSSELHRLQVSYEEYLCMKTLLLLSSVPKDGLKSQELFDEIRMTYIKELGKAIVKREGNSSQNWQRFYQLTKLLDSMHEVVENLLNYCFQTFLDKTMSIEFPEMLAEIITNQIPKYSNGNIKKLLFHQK
# Chain of Pyruvate kinase PKM (Homo sapiens) (P14618 whole entry, looked up): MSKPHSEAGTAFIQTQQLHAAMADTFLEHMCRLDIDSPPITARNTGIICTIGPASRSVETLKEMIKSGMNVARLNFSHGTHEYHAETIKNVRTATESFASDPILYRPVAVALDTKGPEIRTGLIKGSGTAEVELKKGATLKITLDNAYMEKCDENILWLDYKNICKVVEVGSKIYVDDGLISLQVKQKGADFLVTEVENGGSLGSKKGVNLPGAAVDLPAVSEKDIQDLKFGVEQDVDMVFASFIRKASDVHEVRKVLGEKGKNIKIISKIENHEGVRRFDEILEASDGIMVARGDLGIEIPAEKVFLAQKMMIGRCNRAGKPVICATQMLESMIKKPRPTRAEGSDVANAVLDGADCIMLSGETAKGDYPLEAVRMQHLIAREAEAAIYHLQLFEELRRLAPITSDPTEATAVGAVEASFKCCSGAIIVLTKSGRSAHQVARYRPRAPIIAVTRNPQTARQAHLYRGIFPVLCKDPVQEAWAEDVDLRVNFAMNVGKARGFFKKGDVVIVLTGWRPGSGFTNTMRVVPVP
# Chain of DNA repair nuclease/redox regulator APEX1 (Homo sapiens) (P27695 whole entry, looked up): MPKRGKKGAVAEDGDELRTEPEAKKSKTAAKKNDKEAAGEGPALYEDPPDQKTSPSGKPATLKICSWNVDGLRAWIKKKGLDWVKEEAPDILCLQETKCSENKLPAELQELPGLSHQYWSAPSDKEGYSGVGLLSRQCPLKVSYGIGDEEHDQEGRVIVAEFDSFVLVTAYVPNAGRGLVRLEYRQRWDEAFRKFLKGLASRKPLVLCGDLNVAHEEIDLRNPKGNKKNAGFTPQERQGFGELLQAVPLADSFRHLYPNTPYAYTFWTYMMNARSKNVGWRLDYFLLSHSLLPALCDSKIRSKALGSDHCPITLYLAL
# Chain of Alpha-galactosidase A (Homo sapiens) (P06280 whole entry, looked up): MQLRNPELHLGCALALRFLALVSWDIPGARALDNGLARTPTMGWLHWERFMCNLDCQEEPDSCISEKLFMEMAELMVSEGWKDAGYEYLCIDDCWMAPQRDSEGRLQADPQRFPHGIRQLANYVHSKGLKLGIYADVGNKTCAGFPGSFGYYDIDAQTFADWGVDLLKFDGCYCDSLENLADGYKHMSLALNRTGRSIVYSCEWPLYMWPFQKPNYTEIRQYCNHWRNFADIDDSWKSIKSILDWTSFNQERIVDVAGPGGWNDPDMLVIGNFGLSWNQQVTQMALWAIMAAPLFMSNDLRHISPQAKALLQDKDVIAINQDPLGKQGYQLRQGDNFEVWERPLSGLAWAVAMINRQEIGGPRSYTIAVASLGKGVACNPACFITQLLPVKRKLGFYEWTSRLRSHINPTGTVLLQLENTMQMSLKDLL
# Chain of Pyruvate kinase (Leishmania mexicana) (Q27686 2-499 E452W): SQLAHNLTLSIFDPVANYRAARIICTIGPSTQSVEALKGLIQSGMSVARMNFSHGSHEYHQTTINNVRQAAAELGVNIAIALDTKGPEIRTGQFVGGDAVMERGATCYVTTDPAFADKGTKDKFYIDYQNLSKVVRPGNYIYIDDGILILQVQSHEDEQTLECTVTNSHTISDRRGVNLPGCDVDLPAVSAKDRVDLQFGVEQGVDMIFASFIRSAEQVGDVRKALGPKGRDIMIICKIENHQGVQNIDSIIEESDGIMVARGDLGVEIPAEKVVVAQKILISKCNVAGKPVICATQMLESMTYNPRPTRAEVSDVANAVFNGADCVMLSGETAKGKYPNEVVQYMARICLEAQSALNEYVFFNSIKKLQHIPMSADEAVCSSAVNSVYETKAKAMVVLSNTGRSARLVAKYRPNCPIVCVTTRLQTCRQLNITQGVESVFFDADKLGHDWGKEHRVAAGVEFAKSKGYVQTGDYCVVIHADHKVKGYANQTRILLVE
structure (smiles),measurement,setting,value
CN1CCN(c2ccc3ccccc3n2)CC1,Potency,[1],10 µM (active) and 3.16 µM (active)
same,"activity change, negative = inhibition",[2],-20.6% (inactive)
same,Potency,[3],> 46 µM (inactive)
same,outcome,[4],inactive
same,Potency,[5],inactive
same,outcome,[6],inactive
same,outcome,[7],inactive
same,outcome,[8],inactive
same,outcome,[9],inactive
same,outcome,[10],inactive
same,outcome,[11],inactive
same,outcome,[12],inactive
same,"activity change, negative = inhibition",[13]; at 57.5 µM (top of the series),-1.18% (inactive) and 2.43% (inactive)
same,max response,[13]; measured here: cell count channel max response,12.9% and -15.1%
same,max response,[13]; measured here: lipid channel max response,12.4% and -14.2%
same,Potency,[14],inactive
same,Potency,[15],inactive
same,outcome,[16],inactive
